Data on eight compounds can be found in PubChem BioAssay (NCI).

Test [1] can be described thus: NCI Yeast Anticancer Drug Screen. Data for the rad50 strain (AID 155).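 Also: 0% = growth of vehicle-only cultures of the same strain.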 The following applies: S. cerevisiae rad50 strain growth inhibition, hits give high values. In a few lines: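 Yeast carrying a defined DNA repair defect were exposed to test compounds, and growth was compared with vehicle-treated controls to give percent inhibition.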
Test [2] in a line: NCI Yeast Anticancer Drug Screen. Data for the sgs1 mgt1 strain (AID 161).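 Also: 0% = growth of cultures given vehicle only.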 The conditions noted are these: S. cerevisiae sgs1 mgt1 strain, hits give high values. In a few lines: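 Read-out: growth inhibition vs vehicle controls. Cells: mutant yeast strain deficient in DNA damage repair.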
The nature of test [3]: NCI Yeast Anticancer Drug Screen. Data for the cln2 rad14 strain (AID 165).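 Also: 0% = growth equal to vehicle treated cultures.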 The following applies: S. cerevisiae cln2 rad14 strain, hits give high values. The procedure, abridged: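 Growth of compound-exposed yeast (cln2 rad14 genotype) measured and expressed as inhibition relative to vehicle.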
A short description of test [4]: NCI Yeast Anticancer Drug Screen. Data for the bub3 strain (AID 167). The conditions noted are these: S. cerevisiae bub3 mutant strain, hits give high values. In a few lines:
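Compounds were applied to a genetically altered yeast strain carrying a cell-cycle control defect. Growth inhibition was scored against vehicle-treated controls.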

Test [5] is described as follows: NCI Yeast Anticancer Drug Screen. Data for the mlh1 rad18 strain (AID 175). The conditions noted are these: S. cerevisiae mlh1 rad18 strain growth inhibition, hits give high values. In a few lines:
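In this whole-cell yeast screen, a strain with altered DNA damage repair is challenged with compound, and its growth is measured against matched vehicle-treated controls.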

The nature of test [6]: NCI Yeast Anticancer Drug Screen. Data for the mec2-1 strain (AID 157). The conditions noted are these: S. cerevisiae mec2-1 strain, hits give high values. In a few lines: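 Test agents were screened against the mec2-1 yeast strain, with defined DNA repair or cell cycle alteration. Growth was scored as inhibition against vehicle-only controls.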
[7] abbreviates: at 5.0 µM (retest, dose inferred, filed as 0.5).
Setting [8] is: at 50.0 µM (retest, dose inferred, filed as 5.0).

Values joined by “and” are separate entries in the source; they are usually repeats but may differ in a detail not shown here. Equal values may be shown once. The panel holds about 79,000 compounds, 15% with a hit somewhere; the sample as a whole holds those more often. Unmarked numbers belong to inactive results. Active and inactive are the calls of the source. Rule as the data show it: active = growth inhibition above about 70%; inactive = the rest.

Regarding `CCCCCCCCCCCC#CCCCCC(=O)O`, the growth inhibition in test [1] (setting [7]) is 87% (active); in test [1] (setting [8]), 94% (active); in test [1] (at 50.0 µM), 56.8%; in test [2] (setting [7]) it was 93% (active); in test [2] (setting [8]), 96% (active); in test [2] (at 50.0 µM), 83.7% (active). Further, the growth inhibition in test [3] (setting [7]) is 27%; in test [3] (setting [8]), 91% (active); in test [3] (at 50.0 µM), 61%; in test [4] (setting [7]), 96% (active); in test [4] (setting [8]), 95% (active); in test [4] (at 50.0 µM), 67.7%. In addition, the growth inhibition was 96% (active) in test [5] (setting [7]), 95% (active) in test [5] (setting [8]) and 60% in test [5] (at 50.0 µM).

With `CCN(CC)CCNc1c2ccccc2nc2cccc([N+](=O)[O-])c12`, the growth inhibition in test [6] (setting [7]) is 95% (active); in test [6] (setting [8]) it was 99% (active); in test [6] (at 50.0 µM), 61.4%; in test [2] (setting [7]) it was 94% (active); in test [2] (setting [8]), 99% (active); in test [2] (at 50.0 µM) it was 55%. In addition, the growth inhibition in test [3] (setting [7]) was 85% (active); in test [3] (setting [8]) it was 98% (active); in test [3] (at 50.0 µM), 86.5% (active); in test [4] (setting [7]), 93% (active); in test [4] (setting [8]), 99% (active); in test [4] (at 50.0 µM) it was 2.85%. The growth inhibition in test [5] (setting [7]) is 92% (active); in test [5] (setting [8]) it was 97% (active); in test [5] (at 50.0 µM), 62.9%.

As to `NCC(=O)NC(CO)C(=O)O` (configuration not stated), the growth inhibition was -8.05% and -12.9% and -12.8% in test [1] (at 50.0 µM); -10.5% and -5.1% and -4.35% in test [6] (at 50.0 µM); -12.2% and -2.65% and -3.75% in test [2] (at 50.0 µM); -34.1% and -5.75% and -10.1% in test [3] (at 50.0 µM); -24.7% and -11.4% and -3.6% in test [4] (at 50.0 µM); -3.35% and -12.8% and -9.4% in test [5] (at 50.0 µM).

On to `Nc1ccc(S(=O)(=O)O)c2ccccc12`, for which the growth inhibition was -17.7% and -12.8% and 15.7% in test [1] (at 50.0 µM); -18.1% and 3.25% and 3.85% in test [6] (at 50.0 µM); -10.4% and -28.8% and 7.35% in test [2] (at 50.0 µM); 6.25% and -52.1% and -17.6% in test [3] (at 50.0 µM); -1.95% and -17.8% and 7.6% in test [4] (at 50.0 µM); -12.8% and -40% and 8.1% in test [5] (at 50.0 µM).

As for `COc1ccc2nc3cc(Cl)ccc3c(Nc3ccc(O)c(CN4CCN(C)CC4)c3)c2c1`, the growth inhibition in test [6] (setting [7]) is 7%; in test [6] (setting [8]) it was -11%; in test [6] (at 50.0 µM), -26.7%; in test [2] (setting [7]), 8%; in test [2] (setting [8]), 6%; in test [2] (at 50.0 µM), 32%. The growth inhibition in test [3] (setting [7]) is 21%; in test [3] (setting [8]), 2%; in test [3] (at 50.0 µM), 27.6%; in test [4] (setting [7]) it was 8%; in test [4] (setting [8]), 6%; in test [4] (at 50.0 µM) it was -33.8%. In addition, the growth inhibition is 13% in test [5] (setting [7]), 1% in test [5] (setting [8]) and -2.9% in test [5] (at 50.0 µM).

For `COc1ccc(/C=C2/C(=O)ON=C2C)cc1OC`, the growth inhibition in test [1] (setting [7]) was -15%; in test [1] (setting [8]) it was 35%; in test [1] (at 50.0 µM) it was 93.3% (active); in test [2] (setting [7]), -14%; in test [2] (setting [8]), 48%; in test [2] (at 50.0 µM) it was 89.1% (active). For the same compound, the growth inhibition in test [3] (setting [7]) is -12%; in test [3] (setting [8]), 17%; in test [3] (at 50.0 µM) it was 42.7%; in test [4] (setting [7]) it was -3%; in test [4] (setting [8]), 55%; in test [4] (at 50.0 µM) it was 94.6% (active). Besides, the figures for the growth inhibition in test [5] (setting [7]), in test [5] (setting [8]) and in test [5] (at 50.0 µM) were -9%, 61% and 79.2% (active), respectively.

On to `Cc1ccc(/[N+]([O-])=C/c2ccccc2)cc1`, for which the growth inhibition was -2% in test [1] (setting [7]); -23% in test [1] (setting [8]); 98.2% (active) in test [1] (at 50.0 µM); -13% in test [2] (setting [7]); -2% in test [2] (setting [8]); 95.7% (active) in test [2] (at 50.0 µM). The growth inhibition in test [3] (setting [7]) is -46%; in test [3] (setting [8]) it was -25%; in test [3] (at 50.0 µM), 52.8%; in test [4] (setting [7]), -12%; in test [4] (setting [8]), 13%; in test [4] (at 50.0 µM), 99% (active). Besides, the growth inhibition in test [5] (setting [7]) was -27%; in test [5] (setting [8]), -20%; in test [5] (at 50.0 µM), 79.2% (active).

As for `CC(C)CCCOC(=O)c1cc([N+](=O)[O-])cc([N+](=O)[O-])c1`, the growth inhibition in test [6] (setting [7]) was 2%; in test [6] (setting [8]), 27%; in test [6] (at 50.0 µM) it was 53.1%; in test [2] (setting [7]) it was 5%; in test [2] (setting [8]), 51%; in test [2] (at 50.0 µM) it was 96% (active). Also, the growth inhibition is 3% in test [3] (setting [7]); 25% in test [3] (setting [8]); 54.2% in test [3] (at 50.0 µM); 0% in test [4] (setting [7]); 24% in test [4] (setting [8]); 72.6% (active) in test [4] (at 50.0 µM). Besides, the growth inhibition was 3% in test [5] (setting [7]), 70% (active) in test [5] (setting [8]) and 93.8% (active) in test [5] (at 50.0 µM).
